A number with no mark means an inactive call. Calls of active or inactive are those of the source.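 The calls were made as follows: active = IC50 below 10 µM at human M5 in a calcium flux test, acting as a negative modulator; inactive = the rest.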
The molecules below were run against Muscarinic acetylcholine receptor M5 (Homo sapiens) (UniProt P08912) (assay: M5 muscarinic receptor negative allosteric modulators, cell-based, single concentration, human M5 (AID 743025)). Conditions: CHO-K1 hM5, ACh EC80 calcium flux, Fluo-4; at 10 µM; stronger effect = lower value.
Chain of Muscarinic acetylcholine receptor M5 (Homo sapiens) (P08912 whole entry, looked up): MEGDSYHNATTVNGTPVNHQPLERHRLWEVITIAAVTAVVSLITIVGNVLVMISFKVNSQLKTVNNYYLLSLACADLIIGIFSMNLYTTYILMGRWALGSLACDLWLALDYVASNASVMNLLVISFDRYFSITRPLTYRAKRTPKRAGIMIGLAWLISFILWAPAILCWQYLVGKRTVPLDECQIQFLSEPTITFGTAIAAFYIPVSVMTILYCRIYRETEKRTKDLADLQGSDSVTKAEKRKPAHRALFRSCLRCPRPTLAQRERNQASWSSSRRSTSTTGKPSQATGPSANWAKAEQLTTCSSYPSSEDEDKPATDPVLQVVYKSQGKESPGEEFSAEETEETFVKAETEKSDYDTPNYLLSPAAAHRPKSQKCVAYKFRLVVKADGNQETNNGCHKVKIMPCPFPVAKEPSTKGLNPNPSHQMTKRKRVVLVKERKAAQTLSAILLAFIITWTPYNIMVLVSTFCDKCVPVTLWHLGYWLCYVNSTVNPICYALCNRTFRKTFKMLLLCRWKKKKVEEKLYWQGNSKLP

Row | SMILES | activity remaining
1 | CSc1ccc(C23c4ccccc4C(=O)N2CCN3C(=O)c2ccc(F)c(F)c2)cc1 (configuration not stated) | 14.6% (active)
2 | O=C1c2ccccc2C2(c3ccccc3)N1CCN2S(=O)(=O)c1cccc(C(F)(F)F)c1 (configuration not stated) | 80%
3 | O=C(c1ccc(OC(F)(F)F)cc1)N1CCCN2C(=O)c3ccccc3C12c1ccc(Cl)cc1 (configuration not stated) | 76.4%
4 | CN(C)c1ccc(C(=O)N2CCN3C(=O)c4ccccc4C23c2ccc(Cl)cc2)cc1 (configuration not stated) | 82.9%
5 | O=C(c1ccc(Cl)cc1)N1CCCN2C(=O)c3ccccc3C12c1ccccc1 (configuration not stated) | 54% (active)
6 | Cc1cccc(C(=O)N2CCN3C(=O)c4ncccc4C23c2ccccc2)c1 (configuration not stated) | 68.9%
7 | O=C(c1ccc(Cl)cc1)N1CCN2C(=O)c3ccccc3C12c1ccccc1 (configuration not stated) | 89.9%
8 | O=C(c1ccc(C(=O)C(F)(F)F)cc1)N1CCN2C(=O)c3ccccc3C12c1ccccc1 (configuration not stated) | 90%
9 | O=C1c2ccccc2C2(c3ccccc3)N1CCN2C(=O)C1CC1 (configuration not stated) | 86.4%
10 | O=C(Nc1ccc(Cl)cc1)N1CCN2C(=O)c3ccccc3C12c1ccccc1 (configuration not stated) | 78.2%
11 | O=C(c1ccc(SC(F)(F)F)cc1)N1CCCN2C(=O)c3ccccc3C12c1ccc(Cl)cc1 (configuration not stated) | 78.5%
12 | O=C1c2ccccc2C2(c3ccccc3)N1CCN2C(=S)Nc1cccc(Cl)c1 (configuration not stated) | 93%
13 | COc1ccc(C(=O)N2CCN3C(=O)c4ccccc4C23c2ccc(Cl)cc2)cc1F (configuration not stated) | 74%
14 | O=C(Nc1cccc(C(F)(F)F)c1)N1CCN2C(=O)c3ccccc3C12c1ccccc1 (configuration not stated) | 76.4%
15 | O=C(Nc1ccc(Cl)cc1)N1CCCN2C(=O)c3ccccc3C12c1ccccc1 (configuration not stated) | 84.5%
16 | O=C(c1ccccc1)N1CCN2C(=O)c3ccccc3C12c1ccc(F)cc1 (configuration not stated) | 67.6% (active)
17 | O=C(c1ccc(OC(F)(F)F)cc1)N1CCN2C(=O)c3ccccc3C12c1ccc(F)cc1 (configuration not stated) | 69.4%
18 | Cc1ccc(C(=O)N2CCN3C(=O)c4ccccc4C23c2ccc(C)cc2)cc1 (configuration not stated) | 49.1% (active)
19 | O=C(c1cccnc1)N1CCN2C(=O)c3ccccc3C12c1ccc(Cl)cc1 (configuration not stated) | 82.6%

Row | SMILES | activity remaining
20 | O=C(c1ccccc1)c1ccccc1C(=O)N1CCN(C(=O)c2ccccc2)CC1 | 85.5%
21 | COc1ccc(C23c4ccccc4C(=O)N2CCN3C(=O)c2ccccn2)cc1 (configuration not stated) | 66.1%
22 | O=C1c2ccccc2C2(c3ccccc3)N1CCN2C(=O)c1c(F)cccc1F (configuration not stated) | 84%
23 | Cc1ccc(C23c4ccccc4C(=O)N2CCN3C(=O)c2ccc(OC(F)(F)F)cc2)cc1 (configuration not stated) | 6.55% (active)
24 | O=C1c2ccccc2C2(c3ccc(Cl)cc3)NCCCN12 (configuration not stated) | 70.4%
25 | O=C(c1ccc(F)c(F)c1)N1CCN2C(=O)c3ccccc3C12c1ccccc1 (configuration not stated) | 0.88% (active)
26 | COc1ccc(C23c4ccccc4C(=O)N2CCN3C(=O)c2cccc(C)c2)cc1 (configuration not stated) | 61.1%
27 | O=C(Nc1ccc(F)cc1)N1CCN2C(=O)c3ccccc3C12c1ccccc1 (configuration not stated) | 84.3%
28 | O=C(c1ccc(SC(F)(F)F)cc1)N1CCN2C(=O)c3ncccc3C12c1ccccc1 (configuration not stated) | 62.1%
29 | Cc1ccc(C23c4ccccc4C(=O)N2CCN3C(=O)c2cc(F)cc(F)c2)cc1 (configuration not stated) | 2.43% (active)
30 | O=C(c1ccc(Br)cc1)c1ccccc1C(=O)N1CCCN(C(=O)c2ccccc2)CC1 | 78.1%
31 | O=C(c1cc(Cl)cc(Cl)c1)N1CCCN2C(=O)c3ccccc3C12c1ccccc1 (configuration not stated) | 51.9% (active)
32 | O=C(c1ccccc1)N1CCN2C(=O)c3ncccc3C12c1ccccc1 (configuration not stated) | 78.7%
33 | O=C(c1ccc(OC(F)(F)F)cc1)N1CCN2C(=O)c3ccccc3C12c1ccccc1 (configuration not stated) | 1.8% (active)
34 | Cc1ccc(C23c4ccccc4C(=O)N2CCN3C(=O)c2ccc(F)c(F)c2)cc1 (configuration not stated) | 0.51% (active)
35 | O=C(c1cccc(C(F)(F)F)c1)N1CCCN2C(=O)c3ccccc3C12c1ccc(Cl)cc1 (configuration not stated) | 78.6%
36 | Cc1ccccc1C(=O)N(C)C(c1ccccc1)c1ccccc1 | 81.6%
37 | O=C(c1ccco1)N1CCN2C(=O)c3ccccc3C12c1ccccc1 (configuration not stated) | 81.3%

Reference: PubChem BioAssay AID743025 (Vanderbilt Specialized Chemistry Center, 2013)
